# High-throughput results as filed in PubChem.
# ELG1 repair inh – inhibitors of ELG1-dependent DNA repair in HEK293T cells. HEK293T ELG1-luciferase reporter, luminescence, 16 h; DNA damage induced by 5-fluorouridine. Potency, µM (series often up to 46.1 µM), without a hit: at the highest dose activity change, negative = inhibition, hits mostly inhibitors. hit rate 2.3% among 330,000; further: potency means the concentration at half of the fitted maximal effect; nearly all actives have a fitted effect of over 55% in size
#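 In this reporter screen, reduction of luminescence relative to DMSO vehicle indicated activity. Compounds and 5-fluorouridine were added together to 2,000 cells per well, incubated for 16 hr at 37 °C, then developed with ONE-Glo.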
# DT40 TDP1 no CPT – qHTS for Inhibitors of human tyrosyl-DNA phosphodiesterase 1 (TDP1): qHTS in cells in absence of CPT. DT40 Tdp1-/- hTDP1 cells, no CPT, ATP luminescence, 48 h. Potency, µM (highest dose often 46.2 µM), for the others: top-dose activity change, negative = growth inhibition, usual class: inhibitors. hit rate 15% among 420,000; further: potency means the concentration at half of the fitted maximal effect; nearly all actives have a fitted effect of over 55% in size
#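 DT40 Tdp1-/-;hTDP1 cells, no CPT (DMSO vehicle only), 400 cells/well; compounds pin-transferred; ≥48 hr, 37 °C; CellTiter-Glo 30 min RT dark, luminescence read.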
# DT40 TDP1 CPT – DT40-hTDP1 cell growth loss with CPT | hit rate 12% among 420,000 | AID 686979 | Potency, µM (top dose mostly 46.2 µM), without a hit: top-dose activity change, negative = growth inhibition, usual class: inhibitors | chicken DT40 Tdp1-/-;hTDP1 cells + 20 nM CPT, ATP luminescence, 48 h; further: potency means the concentration at half of the fitted maximal effect; nearly all actives have a fitted effect of over 55% in size
#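 Chicken DT40 Tdp1-/- cells stably complemented with human TDP1 were seeded at 400 cells/well in medium containing 20 nM camptothecin, exposed to pin-transferred compounds, and grown at 37 °C for at least 48 hr. Viability was read as ATP luminescence.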
# IL-1B inflam inh – inflammasome signaling inhibition, IL-1 beta readout | THP-1 LPS/ATP IL-1B secretion, AlphaLISA, 16 h; stronger effect = lower value | hit rate 4.7% among 360,000 | activity change, % at 57.5 µM | AID 743279; in the data active means activity change below about -50%; inconclusive means mostly about -30% to -49%
#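 THP-1 cells pretreated 1 hr with compounds (up to 57.5 uM final), then stimulated with LPS (250 ng/mL final) plus ATP (1.25 mM final); secreted IL-1B measured by AlphaLISA after 16 hr, decreased signal indicating inhibition.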
# HT1080-NT tox – kills 2HG-producing HT-1080-NT fibrosarcoma cells. HT-1080-NT fibrosarcoma viability, CellTiter-Glo ATP luminescence, 48 h. hit rate 1.6% among 360,000. Potency, µM (doses to about 46.1 µM), inactives show top-dose activity, negative = less viability, usual class: cytotoxic;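 further: NT is the 2HG producing partner of a matched IDH1 knockdown line; potency means the concentration at half of the fitted maximal effect; 0% = DMSO-treated cells and -100% = media-only wells without cells; nearly all actives have a fitted effect of over 55% in size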
#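 HT-1080-NT fibrosarcoma cells (2HG-overproducing), 750 cells/well in RPMI with 5% FBS, dosed after 2 h and incubated 48 h at 37C. CellTiter-Glo luminescence normalized to DMSO and no-cell wells; concentration-response curves fitted and classed.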
# HT1080 IDH1KD tx – HT-1080 IDH1 knockdown cell toxicity (counter line). HT-1080 IDH1 knockdown viability, ATP luminescence, 48 h. Potency, µM (doses to about 46.1 µM), for inactives: at the highest dose activity, negative = toxicity, usual class: cytotoxic. hit rate 2% among 360,000;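 further: potency means the concentration at half of the fitted maximal effect; 0% = DMSO wells and -100% = cell-free medium wells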
#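 Cytotoxicity counter-line: IDH1KD HT-1080, 48 h, CellTiter-Glo. Curves classed by r2, magnitude and activity.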
# * = called active by the depositor; ? = inconclusive; . = not tested or not shown; ! = repeats disagree; [ ] = another dose, or the depositor's remark. Rows were chosen to be rich in hits. Some 19% of all compounds tested hit in one or more screens of this group. Unless noted, the call rests on the fitted dose curve; in most records, active means well fitted curve in the direction sought with a large enough effect; inconclusive means small, poorly fitted or top-dose-only effect, or another doubt; inactive means no such curve, though single readings can be large; an effect the other way counts as inactive or inconclusive. Unless noted, on the % scale 0 is the no-effect control and ±100 the full control effect.
SMILES,ELG1 repair inh,DT40 TDP1 no CPT,DT40 TDP1 CPT,IL-1B inflam inh,HT1080-NT tox,HT1080 IDH1KD tx
Nc1nc2ccccc2n1/N=C/c1ccc([N+](=O)[O-])s1,?,2.91µM*,2.06µM*,-14.8,-15.3%,?
O=C1/C(=C/c2cccc(F)c2)Oc2cc(O)ccc21,?,?,?,-79.2*,-18.3%,-13.5%
O=C(Nc1ccc(Cl)cc1F)c1cnc2sc(N3CCOCC3)nn2c1=O,.,2.4%,-1.9%,.,.,.
COCCCNC(=O)c1c(N)n(/N=C/c2cccnc2)c2nc3ccccc3nc12,?,6.51µM*,?,?,8.4%,16.1%
Cc1ccc(C2CC(=O)c3cnc(N4CCc5ccccc5C4)nc3C2)cc1 (centres undefined),14.4%,18.4µM*,?,15.3,-3.3%,-3.0%
CC1(C)S[C@@H]2[C@H](NC(=O)C(N)c3ccccc3)C(=O)N2[C@H]1C(=O)OC1OC(=O)c2ccccc21 (some centres undefined),.,-25.0%[21.1 µM],?,.,.,.
CC(=O)NS(=O)(=O)c1ccc(NC(=O)[C@@H]2CCCN2S(=O)(=O)c2ccc(Cl)cc2)cc1,13.1%,23.3%,1.2%,-4.3,7.1%,12.1%
COc1ccc(-c2c(C)nn3c(N4CCC(C(=O)NCCN(C)C)CC4)cc(C)nc23)cc1OC,7.9%,-0.8%,?,-7.7,?,-19.2%
Cc1cc(C2=NNC(=NCCc3ccccc3)SC2)c(C)n1CC1CCCO1 (centres undefined),?,?,16.4µM*,-76.7*,?,-17.8%
COc1ccccc1-c1nnc2sc(-c3cc4ccccc4o3)nn12,13.1%,1.03µM*,1.16µM*,101.2,?,1.46µM*
COc1ccc(/C=N/NC(=O)c2cccnc2)cc1CN1CCCc2ccccc21,6.1%,11.6µM*,?,3.7,-8.3%,-9.0%
COc1cc2oc(-c3ccccc3)cc(=O)c2cc1OC,.,?,-16.4%,.,.,.
CCCCNC(=O)CSc1nc2ccccc2nc1Cc1ccc(C)cc1,.,-12.1%,-7.0%,.,.,.
CSc1ccc(/C=C/C(=O)OCC(=O)c2ccc[nH]2)cc1,?,-3.7%,-19.1%,9.0,2.9%,8.8%
CC(=O)N1CCC[C@H]1C(=O)NCC1Cc2cc(F)cc(-c3ccc(F)c(C)c3)c2O1 (some centres undefined),.,-22.8%,-4.1%[9.04 µM],.,.,.
O=C(NCCc1ccc(Cl)cc1)c1ccc(CS(=O)(=O)Cc2ccccc2F)o1,.,20.6µM*,?,.,.,.
CC(=O)OC1CCC2(C)C(CCC3(C)C2C(=O)C=C2C4CC(C)(C(=O)OCCN5CCCCC5)CCC4(C)CCC23C)C1(C)C (centres undefined),.,-7.9%,8.3%,.,.,.
Cc1nn2c(N3CCN(C)CC3)c3c(nc2c1-c1ccccc1)CCCC3,-1.3%,-25.4%,?,-21.8,-8.5%,-8.3%
COc1ccc(-c2noc(CSc3nc(-c4ccccc4)cc(=O)[nH]3)n2)cc1OC,-3.7%,-14.9%,-4.1%,25.2,-20.8%,-20.0%
CC(C)Cn1c(SCC(=O)NC(=O)NC2CCCC2)nc2ccccc21,-28.1%,16.4µM*,25.9µM*,-20.9,?,?
COc1ccc(/C=C/C(=O)NCc2ccccn2)cc1OC,0.8%,-3.4%,-8.8%,-72.8*,1.7%,-0.9%
OCCNCC(O)CN1c2ccccc2Sc2ccccc21 (centres undefined),-7.9%,?,?,?,?,-27.2%
COc1ncc2nc(-c3ccc(F)cc3)c(=O)n(Cc3cccs3)c2n1,.,4.3%,-2.1%,.,.,.
Cc1ccc(C)c(S(=O)(=O)NCc2cccnc2)c1,-1.8%,3.8%,-3.6%,0.0,5.5%,?
O=C(O)[C@H]1CN(CCCP(=O)(O)O)CCN1,.,-5.7%,23.3%,.,.,.
SMILES,ELG1 repair inh,DT40 TDP1 no CPT,DT40 TDP1 CPT,IL-1B inflam inh,HT1080-NT tox,HT1080 IDH1KD tx
CCCCn1ccnc1C(=O)c1cc(S(=O)(=O)N2CCOCC2)ccc1C,6.51µM*,10.3µM*,11.6µM*,-2.7,-4.4%,-4.9%
COc1ccc(CNC(=O)C(=O)NCC(c2cccs2)S(=O)(=O)c2ccc(C)cc2)cc1 (centres undefined),.,?,0.3%,.,.,.
CCOc1ccc(N(C)S(=O)(=O)c2ccc(C)c(C(=O)NCc3ccccc3OC)c2)cc1,?,?,?,-20.2,-5.4%,-13.0%
COc1cc(C(=O)Nc2cc(-c3ccccc3)[nH]n2)cc(OC)c1OC,?,?,?,23.0,?,?
CCCN1CCN(CC2=C(C(=O)OCC)C(c3ccc(Cl)cc3)NC(=O)N2)CC1 (centres undefined),.,25.9µM*,25.9µM*,.,.,.
Cc1noc(C)c1CSCC(=O)N1CCN(c2ccc(F)cc2)CC1,11.2µM*,18.4µM*,?,0.0,2.1%,-13.0%
NC(=S)N/N=C/c1ccc(OC(=O)c2cccnc2)cc1,12.3%,-0.5%,2.0%,27.4,9.3%,5.0%
CC1=C(C(=O)OC2CCCCC2)C(c2ccc(C)o2)C2=C(CC(C)(C)CC2=O)N1 (centres undefined),0.0%,?,18.4µM*,7.4,9.3%,2.6%
CCOC(=O)N1CCC(N2Cc3cccc(C(=O)Nc4ccc(N(CC)CC)cc4C)c3C2=O)CC1,-11.8%,16.4µM*,?,-5.7,-9.1%,-4.3%
CCOC(=O)c1ccc(CC(=O)c2ccc(O)cc2O)o1,?,13µM*,?,0.0,9.1%,-1.3%
COc1ccc(NC(=O)CCc2nc(-c3ccc(C)cc3)no2)cc1Cl,?,16.4µM*,16.4µM*,3.5,-6.5%,-21.1%
COc1ccc(N2CC(C(=O)Nc3ccccc3C(=O)NCc3ccco3)CC2=O)cc1 (centres undefined),?,-9.0%,-24.2%,-5.2,-0.3%,-1.4%
Cc1cc(Br)ccc1NC(=O)CNC(=O)Cn1ncc(Cl)c(Cl)c1=O,7.6%,3.66µM*,4.11µM*,-97.6*,3.66µM*,2.59µM*
OCC1OC(Nc2ccccc2C=NO)C(O)C1O (centres undefined),.,-6.9%,4.2%,54.7,-4.4%,-6.1%
